Experimental data taken from PubChem BioAssay (NCATS).
Inconclusive results are not listed. A call without a number means that no potency is given here. Unmarked numbers belong to inactive results. The source made the active and inactive calls. The call rests on the fitted dose curve; in most records, active means well fitted curve in the direction sought with a large enough effect; inconclusive means small, poorly fitted or top-dose-only effect, or another doubt; inactive means no such curve, though single readings can be large; an effect the other way counts as inactive or inconclusive.

Columns and labels:
[1] = test system: HaCat; assay: Cytotoxic Profiling of Annotated Libraries Using Quantitative High-Throughput Screening (AID 1296008); conditions: Five cell lines viability, CellTiter-Glo ATP luminescence, 48-72 h; max response: hits give low values; further: nearly all actives have a fitted effect of over 60% in size
Procedure, shortened: (§1)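 Cytotoxicity was measured as CellTiter-Glo ATP luminescence, read after 10 min at room temperature. Compound treatment of the cells lasted 48 or 72 hr at 37 degrees Celsius in a qHTS format.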

[2] = test system: KB-3-1; assay: as above; conditions: Five cell lines viability, CellTiter-Glo ATP luminescence, 48-72 h; max response: hits give low values
Procedure, shortened: as §1

[3] = test system: NIH3T3; assay: as above; conditions: Five cell lines viability, CellTiter-Glo ATP luminescence, 48-72 h; max response: hits give low values
Procedure, shortened: as §1

[4] = test system: C33A; assay: Primary qHTS to identify gynecologic anti-cancer compounds using libraries of approved drugs and bioactive compounds (AID 1345084); conditions: Gynecologic cancer cell panel viability, ATPlite luminescence, 48 h; series mostly up to 57.5 µM; further: nearly all actives have a fitted effect of over 55% in size
Procedure, shortened: (§2)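 Luminescence from the ATPlite ATP-monitoring reagent indicates viable cell number; lower signal means cytotoxicity. Cells received compound 16 h after seeding and were exposed for 48 h across five concentrations.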

[5] = test system: CASKI; assay: as above; conditions: Gynecologic cancer cell panel viability, ATPlite luminescence, 48 h; series mostly up to 57.5 µM
Procedure, shortened: as §2

[6] = test system: Es-2; assay: as above; conditions: Gynecologic cancer cell panel viability, ATPlite luminescence, 48 h; series mostly up to 57.5 µM
Procedure, shortened: as §2

[7] = test system: HeLa; assay: as above; conditions: Gynecologic cancer cell panel viability, ATPlite luminescence, 48 h; series mostly up to 57.5 µM
Procedure, shortened: as §2

[8] = test system: Hek293T; assay: as above; conditions: Gynecologic cancer cell panel viability, ATPlite luminescence, 48 h, control line for the selectivity index; series mostly up to 57.5 µM
Procedure, shortened: as §2

[9] = test system: JEG-3; assay: as above; conditions: Gynecologic cancer cell panel viability, ATPlite luminescence, 48 h; series mostly up to 57.5 µM
Procedure, shortened: as §2

[10] = test system: OV90; assay: as above; conditions: Gynecologic cancer cell panel viability, ATPlite luminescence, 48 h; series mostly up to 57.5 µM
Procedure, shortened: as §2
Potency means the concentration at half of the fitted maximal effect.

Question: What does the source list for `CCC(COC)n1nnc2c(Nc3ccc(OC)cc3C)nc(C)cc21` (stereo not drawn)?
Answer: max response [1]: -0.414%; max response [2]: 6.85%; max response [3]: 2.01%; Potency [4]: inactive; Potency [5]: inactive; Potency [6]: inactive; Potency [7]: inactive; Potency [8]: inactive; Potency [9]: inactive; Potency [10]: inactive

Question: What does the source list for `C=C1C(OC(=O)/C(C)=C\C)[C@@]23CCC4[C@@](C)(CCC[C@@]4(C)C(=O)O)C2CC[C@H]1C3OC(C)=O` (stereo partly drawn)?
Answer: max response [1]: 4.6%; max response [2]: 5.82%; max response [3]: 1.34%; Potency [4]: inactive; Potency [5]: inactive; Potency [6]: inactive; Potency [7]: inactive; Potency [8]: inactive; Potency [9]: inactive; Potency [10]: inactive

Question: How did the Potency [1] turn out when `CCN1CCN(Cc2ccc(NC(=O)c3ccc(C)c(/C=C/c4cnc5[nH]ccc5c4OC)c3)cc2C(F)(F)F)CC1` was run?
Answer: 5.8 µM (active)

Question: And the Potency [2]?
Answer: 18.4 µM (active)

Question: And the Potency [3]?
Answer: 5.17 µM (active)

Question: What about the Potency [4] of the same compound?
Answer: 14.1 µM (active)

Question: What about the Potency [5] of the same compound?
Answer: 12.6 µM (active)

Question: And the Potency [6]?
Answer: 10 µM (active)

Question: What about the Potency [7] of the same compound?
Answer: 15.8 µM (active)

Question: What about the Potency [9] of the same compound?
Answer: inactive

Question: And the Potency [10]?
Answer: 17.8 µM (active)

Question: What does the source list for `C=C[C@]1(C)C=C2CCC3C(C)(CCC[C@@]3(C)C(=O)O)C2CC1` (stereo partly drawn)?
Answer: max response [1]: -0.617%; max response [2]: 8.11%; max response [3]: -2.38%; Potency [4]: inactive; Potency [5]: inactive; Potency [6]: inactive; Potency [7]: inactive; Potency [8]: inactive; Potency [9]: inactive; Potency [10]: inactive

Question: What does the source list for `C=C1C(=O)O[C@@H]2C[C@H](C)[C@@]3(O)C=C(C(C)=O)[C@]4(CC3C[C@H]12)C(=O)O[C@H]1C[C@@H](C)C(CCC(C)=O)=CC[C@H]14` (stereo partly drawn)?
Answer: max response [1]: -0.117%; outcome [2]: inactive; max response [3]: -0.126%; Potency [4]: inactive; Potency [5]: inactive; Potency [6]: inactive; Potency [7]: inactive; Potency [8]: inactive; Potency [9]: inactive; Potency [10]: inactive

Question: Which max response [1] does the source give for `O=C(O)/C=C/c1cc2c(cc1O[C@@H]1O[C@H](CO)[C@@H](O)[C@H](O)[C@H]1O)OCO2` here?
Answer: 0.0176%

Question: And the max response [2]?
Answer: 8.77%

Question: What about the max response [3] of the same compound?
Answer: 4.44%

Question: What about the Potency [4] of the same compound?
Answer: inactive

Question: What about the Potency [5] of the same compound?
Answer: inactive

Question: What about the Potency [6] of the same compound?
Answer: inactive

Question: And the Potency [7]?
Answer: inactive

Question: What about the Potency [8] of the same compound?
Answer: inactive

Question: What about the Potency [9] of the same compound?
Answer: inactive

Question: What about the Potency [10] of the same compound?
Answer: inactive

Question: Which max response [1] does the source give for `CO[C@H]1C[C@@H]2CC[C@@H](C)[C@@](O)(O2)C(=O)C(=O)N2CCCC[C@H]2C(=O)O[C@H]([C@H](C)C[C@H]2CC[C@@H](OP(C)(C)=O)[C@H](OC)C2)CC(=O)[C@H](C)/C=C(\C)[C@@H](O)[C@@H](OC)C(=O)[C@H](C)C[C@H](C)/C=C/C=C/C=C/1C` here?
Answer: -3.04%

Question: What about the max response [2] of the same compound?
Answer: 4.5%

Question: And the max response [3]?
Answer: -2.54%

Question: And the Potency [4]?
Answer: inactive

Question: What about the Potency [5] of the same compound?
Answer: inactive

Question: And the Potency [6]?
Answer: inactive

Question: And the Potency [7]?
Answer: inactive

Question: And the Potency [8]?
Answer: inactive

Question: What about the Potency [9] of the same compound?
Answer: inactive

Question: What about the Potency [10] of the same compound?
Answer: inactive

Question: Which results are given for `C/C=C1\[C@H](O[C@@H]2O[C@H](CO)[C@@H](O)[C@H](O)[C@H]2O)OC=C(C(=O)OC)[C@H]1CC(=O)O`?
Answer: max response [1]: -13.1%; max response [2]: -0.621%; max response [3]: -1.8%; Potency [4]: inactive; Potency [5]: inactive; Potency [6]: inactive; Potency [7]: inactive; Potency [8]: inactive; Potency [9]: inactive; Potency [10]: inactive

Question: For `CC(=O)N[C@H]1[C@H](O[C@H]2CC[C@@]3(C)C(CC[C@]4(C)C3CC=C3C5CC(C)(C)CC[C@]5(C(=O)O)[C@H](O)C[C@]34C)C2(C)C)O[C@H](CO[C@@H]2OC[C@H](O)[C@H](O)[C@H]2O[C@@H]2OC[C@@H](O)[C@H](O)[C@H]2O)[C@@H](O)[C@@H]1O` (stereo partly drawn), which max response [1] is on record?
Answer: -6.42%

Question: What about the max response [2] of the same compound?
Answer: 4.32%

Question: And the max response [3]?
Answer: -13.2%

Question: What about the activity change, negative = cytotoxicity [4] of the same compound?
Answer: -5.03% [at 11.6 µM]

Question: And the activity change, negative = cytotoxicity [5]?
Answer: -1.03% [at 11.6 µM]

Question: And the activity change, negative = cytotoxicity [6]?
Answer: -1.64% [at 11.6 µM]

Question: And the activity change, negative = cytotoxicity [7]?
Answer: -4.4% [at 11.6 µM]

Question: And the activity change, negative = cytotoxicity [8]?
Answer: 3.72% [at 11.6 µM]

Question: What about the activity change, negative = cytotoxicity [9] of the same compound?
Answer: 4.23% [at 11.6 µM]

Question: And the activity change, negative = cytotoxicity [10]?
Answer: 9.62% [at 11.6 µM]

Question: Which max response [1] does the source give for `COC(=O)C1(C)CCC2(C(=O)O)CCC3(C)C(=CCC4C5(C)CC(O)C(OC6OCC(O)C(O)C6O)C(C)(CO)C5CCC43C)C2C1` (stereo not drawn) here?
Answer: -27.2%

Question: What about the max response [2] of the same compound?
Answer: 9.85%

Question: What about the max response [3] of the same compound?
Answer: -9.3%

Question: What about the Potency [4] of the same compound?
Answer: inactive

Question: And the Potency [5]?
Answer: inactive

Question: And the Potency [6]?
Answer: inactive

Question: And the Potency [7]?
Answer: inactive

Question: What about the Potency [8] of the same compound?
Answer: inactive

Question: And the Potency [9]?
Answer: inactive

Question: What about the Potency [10] of the same compound?
Answer: inactive

Question: Which results are given for `CC1(C)CCCC2(C)C=C(C(=O)O)C(O)CC12` (stereo not drawn)?
Answer: max response [1]: -0.18%; max response [2]: 1.72%; max response [3]: 1.16%; Potency [4]: inactive; Potency [5]: inactive; Potency [6]: inactive; Potency [7]: inactive; Potency [8]: inactive; Potency [9]: inactive; Potency [10]: inactive

Question: What does the source list for `C=C1C[C@]23C[C@H]1CC[C@H]2[C@@]12CC[C@H](O)[C@@](C)(C(=O)O1)[C@H]2[C@@H]3C(=O)O`?
Answer: max response [1]: -1.9%; max response [2]: 6.55%; max response [3]: 3.45%; Potency [4]: inactive; Potency [5]: inactive; Potency [6]: inactive; Potency [7]: inactive; Potency [8]: inactive; Potency [9]: inactive; Potency [10]: inactive

Question: How did the Potency [1] turn out when `O=C(/C=C/c1cccc(S(=O)(=O)Nc2ccccc2)c1)NO` was run?
Answer: 5.02 µM (active)

Question: What about the Potency [2] of the same compound?
Answer: 2.82 µM (active)

Question: And the Potency [3]?
Answer: 7.96 µM (active)

Question: And the Potency [4]?
Answer: 11.2 µM (active)

Question: And the Potency [5]?
Answer: 8.91 µM (active)

Question: And the Potency [6]?
Answer: 5.01 µM (active)

Question: What about the Potency [7] of the same compound?
Answer: 4.47 µM (active)

Question: What about the Potency [9] of the same compound?
Answer: 4.47 µM (active)

Question: And the Potency [10]?
Answer: 3.98 µM (active)
